# Methyltransferases: Primary Screen for Target Class Profiling of Small Molecule Inhibitors of Methyltransferases; purified enzyme, MTase-Glo SAH luminescence; hits give low values; calls only at 40 µM; actives 3.9% (n = 25,000); call rule not given here
#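 Each enzyme was reacted with SAM and its substrate, with compounds tested once at 40 uM; SAH formed was read by MTase-Glo luminescence.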
# * marks the source's active call; other numbers are inactive results; i = inactive; + = active, no number. The sample as a whole holds a higher share of hits than the screen did. % is scaled to controls: 0 for no effect and ±100 for the full control effect.
SMILES,Methyltransferases
O=C1CCN(Cc2ccncc2)CCCC(C(=O)N2CCCC2)CCN1 (stereo not drawn),i
CCCn1c(=O)c2ccc(C(=O)NCC(C)C)cc2n2c(=O)n(Cc3ccc(C)cc3)nc12,i
CNC(=O)[C@@H]1C[C@@H](n2cc(CC(C)C)nn2)CN1,i
Cn1c2c(c3ccccc31)C(C(=O)NC1CCCCCC1)N(Cc1ccc(F)cc1)C(=O)CS2 (stereo not drawn),i
CN(CCCOc1ccc(Cc2ccccc2)cc1)CCC(=O)O,i
Cc1nc(C)c2c(n1)N(Cc1ccc(-c3ccccc3-c3nn[nH]n3)cc1)C(=O)CC2,i
CC(NC1CCC2(CCNCC2)CC1)c1ccc(S(C)(=O)=O)cc1 (stereo not drawn),i
CC(=O)Nc1c2n(c3ccccc13)CC(C)(C(=O)NC1CCCCC1)N(Cc1ccc(F)cc1)C2=O (stereo not drawn),i
COc1ccc(CCN2C(=O)c3cc4ccccc4n3CC2(C)C(=O)NCc2ccccc2)c(OC)c1 (stereo not drawn),i
CC1(C(=O)NCc2ccccc2)Cn2nc(-c3ccccc3)cc2C(=O)N1Cc1ccccc1 (stereo not drawn),i
CN1CCN([C@H]2[C@@H]3OC[C@@H](O3)[C@@H](NC(=O)Nc3ccccc3)[C@@H]2O)CC1,i
O=C1NC(Cc2c[nH]c3ccccc23)C(=O)NC1Cc1c[nH]c2ccccc12 (stereo not drawn),i
CCCNC(=O)NS(=O)(=O)c1ccc(Cl)cc1,i
O=C(O)CNC(=O)C(CS)Cc1ccccc1 (stereo not drawn),+
O=C(CCc1nnc2n(CCc3ccccc3)c(=O)c3ccccc3n12)NCCCN1CCOCC1,i
CC(C)c1c2cc(-c3ccnc(NC4CCC(NC5CCOCC5)CC4)n3)ccc2nn1C (stereo not drawn),+
CCOc1ccc(CN2C(=O)c3cc(C(=O)OC)nn3CC2(C)C(=O)NC2CCCCCC2)cc1 (stereo not drawn),i
CCOC(=O)c1cc2n(n1)CC(C)(C(=O)NC1CCC(C)CC1)N(c1cccc(CC)c1)C2=O (stereo not drawn),i
C#Cc1cccc(C(=O)N2CCC(Cc3ccc(Cl)cc3)(C(=O)OCC)CC2)c1,i
CCCCOc1ccc(CNC(=O)c2cc3n(n2)CC(C)(C(=O)NC2CCCC2)N(CC)C3=O)cc1 (stereo not drawn),i
CCOC(=O)c1cc2n(n1)CC(C)(C(=O)NCc1ccccc1)N(c1ccc(Cl)cc1)C2=O (stereo not drawn),i
CCN1C(=O)c2cc(C(=O)NCCCN3CCc4ccccc4C3)nn2CC1(C)C(=O)NC1CCCC1 (stereo not drawn),i
COc1ccc(-c2cc3n(n2)CC(C)(C(=O)NC2CCCCC2)N(C2CCCCC2)C3=O)cc1OC (stereo not drawn),i
CCn1c(=O)n(CC)c2cc(S(=O)(=O)Nc3ccc(Br)cc3F)ccc21,i
O=c1cc(N2CCOCC2)oc2c(NCC3CCOCC3)nccc12,i
SMILES,Methyltransferases
O=C(CCCc1nnc2n3nc(-c4ccccc4)nc3c3ccccc3n12)NCc1ccc2c(c1)OCO2,i
O=C(Nc1ccc(Cl)cc1)c1nc(Nc2ccccc2)c2ccccc2n1,i
CN(C)C(=O)N1CCCn2nc(CNC(=O)Nc3cccc(C#N)c3)cc2C1,i
Cc1ccc(Cn2c(=O)c3ccc(C(=O)NCC(C)C)cc3n3c(=O)n(CC(N)=O)nc23)cc1,i
COc1cccc(N2CCN(C(=O)c3noc(-c4ccc(C)cc4)n3)CC2)c1,i
CCCN1C(=O)c2c(C(=O)NCc3ccc(C)cc3)ncn2CC1(C)C(=O)NCc1ccc(C)cc1 (stereo not drawn),i
COc1ccc2cc3n(c2c1)CC(C)(C(=O)NC1CCCCCCC1)N(CCN1CCOCC1)C3=O (stereo not drawn),i
CN1CCN(CCN2C(=O)c3ccc(-c4ccco4)n3CC2(C)C(=O)NC2CCCCCC2)CC1 (stereo not drawn),i
NC(=O)c1cccc2[nH]c(-c3ccc([C@@H]4CCCN4)cc3F)nc12,+
CCOc1ccc(N(C(=O)C(C)C)S(=O)(=O)c2ccc3c(c2)n(C)c(=O)n3C)cc1,i
C/C=C/c1ccc2c(c1)[C@@H](C)[C@H](c1ccc(O)cc1)O2,+
Cc1cc(C)n(-c2cccc(CN3CCCC(O)(CN(C)C)C3)c2)n1 (stereo not drawn),i
COc1ccccc1CNc1nc2c(-c3cccc(F)c3)nnn2c2ccccc12,i
CCCn1c(=O)c2ccccc2n2c(SCC(=O)Nc3ccc(Cl)cc3)nnc12,i
Cc1cc(C(F)(F)F)nc(CNc2cc(C3CC(O)C3)nc(N)n2)n1 (stereo not drawn),i
CC[N+]1(C/C2=C/CCCCCC2)CCC(NC(=O)C2c3cc(Cl)ccc3Oc3ccc(Cl)cc32)CC1 (stereo not drawn),+
CC1Oc2ccc(NC(=O)c3cccs3)cc2CN(CCOc2ccccc2)C1=O (stereo not drawn),i
COC(=O)c1ccc2c(=O)[nH]c3c(C(=O)NCc4ccc5c(c4)OCO5)sc(=S)n3c2c1,i
CC(C)c1cc2c(c(O)c1O)[C@@]13CCCC(C)(C)[C@@H]1[C@H](OC3=O)C2=O,i
CCCC1(CCC)CCC2(CCN(CCCN(CC)CC)C2)CC1,+
CC(C)(O)/C=C1/C(=O)C(C)(C)C(=O)C(C)(C)C1(O)O[C@@H]1O[C@H](COC(=O)c2cc(O)c(O)c(O)c2)[C@@H](O)[C@H](O)[C@H]1O (stereo partly drawn),+
Cc1cc(C)cc(NC(=O)CCc2nnc3n(CCCOC(C)C)c(=O)c4ccccc4n23)c1,i
Cc1cc(NS(=O)(=O)c2ccc3[nH]c4c(c3c2)CCCC4)ccc1Br,i
c1nc(NCC2CCOC2)c2cc(-c3ccc4c(c3)OCO4)ccc2n1 (stereo not drawn),+
COc1ccc(CNC(=O)c2cc3n(n2)CC(C)(C(=O)NC2CCCC2)N(C)C3=O)cc1OC (stereo not drawn),i
SMILES,Methyltransferases
O=C(NCc1ccccc1)c1ccc2c(=O)nc3c(-c4cccc(F)c4)n[nH]n3c2c1,i
O=C(C1CCCC1)N1CCC(C(=O)N2CCC(c3nc4ccncc4[nH]3)C2)CC1 (stereo not drawn),i
Cc1ccc(NC(=O)N2CCn3cccc3C2Cc2ccccc2)cc1Cl (stereo not drawn),i
Cc1ccc(N2C(=O)c3cc4sccc4n3CC2(C)C(=O)NC2CCCCCCC2)cc1 (stereo not drawn),i
C/C=C/C1OC2=C(C(=O)OC2(C)O)C(O)C1O (stereo not drawn),i
CN1C(=O)c2cc(C(=O)NC3CCCCC3)nn2CC1(C)C(=O)NCc1ccc(F)cc1 (stereo not drawn),i
CC(C)c1ccc(NC(=O)CN(C)S(=O)(=O)c2ccc3[nH]c4c(c3c2)CCCC4)cc1,i
CCN(CC)CCCNC(=O)CCc1nnc2n(Cc3ccc(F)cc3)c(=O)c3ccccc3n12,+
C=C(C)C(=O)O[C@H]1/C(C=O)=C\CC/C(CO)=C/[C@H]2OC(=O)C(=C)[C@@H]2[C@@H]1OC,i
O=C(CCCc1nc2ccccc2s1)N1CCc2nc3cc(-c4ccccc4)[nH]n3c(=O)c2C1,i
CCN1c2cc(C(=O)NCCc3ccccc3)ccc2C(=O)N2CCCCC21 (stereo not drawn),i
CC(C)OCCCNC(=O)c1cc(C2CC2)nc2onc(C3CCNC3)c12 (stereo not drawn),i
Cc1cccc(NC(=O)N2CCn3nnc(CCC(=O)NC4CC4)c3C2)c1,i
COC(=O)C1=CO[C@@H](O[C@@H]2O[C@H](CO)[C@@H](O)[C@H](O)[C@H]2O)[C@@H]2[C@@](C)(O)[C@@H](OC(=O)/C=C/c3ccc(O)cc3)C[C@]12O,i
CC(C)(O)C1CC=C(C(=O)OCC2OC(Oc3c(O)cc(C(=O)O)cc3O)C(O)C(O)C2O)CC1 (stereo not drawn),+

# Bioassay records from PubChem.
